Pf apPOL inh: Pf-apPOL inhibitors, biochemical, fluorescence; Plasmodium falciparum apicoplast DNA polymerase (apPOL); inhibition, % at 10 µM; Recombinant Pf-apPOL, molecular beacon fluorescence, 1.5 h; 210,000 compounds, 0.25% hits
mHTT-CaM PPI inh: mutant huntingtin-calmodulin interaction inhibitors – biochemical, AlphaScreen, primary screen | AlphaScreen His-mHTT/GST-CaM binding, luminescence | inhibition, % at 15 µM | 190,000 compounds, 3.6% hits;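 note: 0% = both proteins with DMSO and 100% = one protein alone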
Starred values were filed as active, the others as inactive; i = inactive; / = no result given; ! = not confirmed by another sample. Only some compounds are listed: those with a hit (about 3.5% of all), similar ones and a draw of the others. Cut-off read from the data, not from the text of the source: active = inhibition above about 50%; inactive = the rest.

SMILES	Pf apPOL inh	mHTT-CaM PPI inh
CCCCC(=O)NC(c1ccc(C)cc1)c1ccc2cccnc2c1O (stereo not drawn)	1.3	100.0*
O=C(Cc1cccc(F)c1)Nc1nnc(C2CC(=O)N(c3ccccc3)C2)o1 (stereo not drawn)	-4.6	41.2
COc1cc(/C=C2/SC(=N)NC2=O)cc(Br)c1OCc1ccccc1	-5.3	68.0*
CNC(=O)N(C)Cc1cccs1	-0.2	1.2
Clc1ccc(-c2csc(Nc3ccc(Oc4ccccc4)cc3)n2)cc1	1.3	52.0*
CCOC(=O)C(C#N)=CNc1ccc2c(c1)OCO2	-1.0	/
COc1ccc(C2NC(=O)NC(C)=C2C(=O)Nc2ccc(C)c(Cl)c2)cc1OC (stereo not drawn)	0.1	54.0*
O=C(NCc1ccco1)C(=O)Nc1ccc2c(c1)OCO2	-2.2	0.3
CC1(C)Cc2c(sc3nc(SCC#N)n(-c4ccccc4)c(=O)c23)CO1	4.3	3.0
COC(=O)COc1ccc2c(c1)OC(=Cc1ccc(Br)cc1)C2=O	2.5	-5.8
CC(=O)N1CCCC2(CC(c3cccc(Cl)c3)=CO2)C1 (stereo not drawn)	-4.1	12.4
Cn1cc(CC(=O)NCc2cccc(F)c2)c2cccnc21	2.1	-9.5
CCN1c2ccc(F)cc2C(=O)NC12CCN(C(=O)c1cccc(C)c1)CC2	-5.8	3.5
CCOc1ccc(Cc2nc(-c3ccc4ncn(C)c4c3)no2)cc1	-3.5	-1.9
CCSc1nc2c(c(=O)n1-c1ccc(Br)cc1)SCC2	0.0	5.0
Cc1c(CC(Cl)(Cl)Cl)c2c(n1-c1ccccc1[N+](=O)[O-])CCCC2=O	-6.1	33.0
Nc1nonc1/C(=N/O)N1CCN(c2ccc([N+](=O)[O-])cc2)CC1	0.5	i
Cc1ccc(-n2nc(C)c3c2OC(N)=C(C#N)C3c2ccco2)cc1 (stereo not drawn)	-2.9	60.3*
Clc1cc2cccnc2c2ncccc12	/	100.1*
O=C(NCc1ccc(F)cc1)N1CCn2cccc2C1Cc1ccccc1 (stereo not drawn)	-5.0	21.6
Cc1nc2ncccn2c1-c1csc(Nc2ccccn2)n1	-4.0	73.0*
CC(C)c1ccc(NC=C2C(=O)OC(C)(C)OC2=O)cc1	-1.0	-3.0
Cc1ccc2nc3c(cc(C(=O)NCc4ccccc4)c(=N)n3Cc3ccco3)c(=O)n2c1	0.4	37.0
Oc1ccc(Br)cc1C=Nc1ncc(Cl)cc1Br	-5.7	5.0
CCCN1CCc2nc(SCc3ccc(F)cc3)[nH]c(=O)c2C1	1.1	-2.3
SMILES	Pf apPOL inh	mHTT-CaM PPI inh
CCc1ccc(O)c(N=Cc2cc(Cl)cc([N+](=O)[O-])c2O)c1	-3.8	23.0
CCCCC(C(=O)O)N1C(=O)c2ccc(C(=O)O)cc2C1=O (stereo not drawn)	-2.0	-1.6
Cc1ccc(C(=O)N(CC2COc3ccccc3C2)C(C)C)cc1F (stereo not drawn)	-6.0	-15.2
Cc1cc(NS(=O)(=O)c2ccc(N/C=C/C(=O)c3cccs3)cc2)nc(C)n1	-14.1	30.1
Cc1ccc(OCC(=O)Nc2nnc(C3CC(=O)N(c4ccccc4)C3)o2)cc1 (stereo not drawn)	-1.6	21.8
CC1=NN(c2ccccc2)C(=O)/C1=C\c1cc(C)n(-c2cccc([N+](=O)[O-])c2)c1C	3.5	0.0
COc1ccc(NC(=O)c2ncn[nH]2)cc1	2.3	-1.1
CCc1c(C)sc(NC(=O)C2c3ccccc3Oc3ccccc32)c1C(N)=O	2.6	-1.7
CCCn1cc(C2=CCN(C(=O)NCc3ccccc3)CC2)c2cccnc21	-5.9	32.1
CCCCNC(=O)CCc1nc2ccccc2n(Cc2c(F)cccc2Cl)c1=O	-7.0	23.0
COc1ccc(CNC(=O)N2CCCC2c2nc(-c3cccc(OC)c3)no2)cc1 (stereo not drawn)	-0.1	-2.0
COc1ccc(CC(=O)N2CCN(c3cccc(Cl)c3)CC2)cc1	-4.9	-9.6
CC1(C)Cc2c(sc(NC(=O)C3CC(=O)OC34CCCCC4)c2C#N)CO1 (stereo not drawn)	0.7	-3.2
CCc1ccc(C=C2Oc3c(ccc(O)c3CN(C)C)C2=O)cc1	-38.6	11.0
COc1cccc(NC2=C(N3CCOCC3)C(=O)c3ccccc3C2=O)c1	14.2	37.5
O=C1/C(=C/c2ccc(Br)o2)CC/C1=C\c1ccc(Br)o1	-3.8	96.0*
O=C(CC1CCN(C(=O)c2ccccc2Cl)CC1)NCc1ccccc1F	-0.3	-7.3
C#CCN1C(=O)C(O)(CC(=O)c2ccc3c(c2)CCCC3)c2ccccc21 (stereo not drawn)	-6.5	14.5
CCCN1c2ccccc2-c2c(ssc2=S)C1(C)C	/	47.9
Oc1cccc2ccc(/C=C/c3ccc4c(c3)OCO4)nc12	-0.8	37.1
N#C/C(=C\c1ccc(-c2ccc3c(c2)C(=O)NC3=O)o1)c1nc2ncc(Br)cc2[nH]1	-4.9	73.0*
CCS(=O)(=O)CCSc1nsc(SCCS(=O)(=O)CC)c1C#N	3.9	1.0
CCOC(=O)COc1ccccc1C=C(C#N)S(=O)(=O)c1cccs1	-3.4	/
CCOC(=O)CC[C@@H]1CC[C@]2(CCCN(Cc3cccs3)C2)O1	-5.5	93.9*
COc1ccccc1Nc1nnc(-c2cc3c(CO)cnc(C)c3oc2=O)s1	-4.8	-4.0
SMILES	Pf apPOL inh	mHTT-CaM PPI inh
COc1cccc(NC(=O)c2cc3c(n2C)CCN(Cc2ccc(F)cc2)C3)c1	-5.6	25.9
COc1ccc(CN2C(=O)CC(C(=O)O)SC2=Nc2ccc(Cl)cc2)cc1 (stereo not drawn)	51.7*	4.0
O=C(c1nn2c(c1Cl)NC(c1cccs1)CC2C(F)(F)F)N1CCc2ccccc2C1 (stereo not drawn)	-6.2	100.0*
O=C(On1c(-c2ccccc2)nc2ccccc2c1=O)c1ccco1	-9.6	100.1*
O=C(O)C1Nc2c(O)cc(Cl)c([N+](=O)[O-])c2C2C=CCC12 (stereo not drawn)	-5.1	90.0*
Cc1ccc(N=Cc2cc(Br)cc(Cl)c2O)c(O)c1	1.2	38.0
CC1(C)C2CCC1(C)C(OCC(O)CN1CCN(Cc3ccccc3)CC1)C2 (stereo not drawn)	-4.3	23.7
COC(=O)/C=C(/C)NCCN/C(C)=C\C(=O)OC	/	-6.2
CC1CCN(CC2CCN(S(=O)(=O)c3ccc(Cl)cc3)CC2)CC1	-3.4	9.6
CC1CCCCN1CC(O)COc1ccc(C23CC4CC(CC(C4)C2)C3)cc1 (stereo not drawn)	0.1	100.2*
COc1cccc(CN2CCc3c(cc(C(=O)Nc4ccc(F)cc4C)n3C)C2)c1	-5.6	64.8*
CCOc1ccccc1CNC(=O)c1ccc2[nH]c3c(c2c1)CN(C(C)=O)CC3	-1.8	74.3*
COc1ccc(NC(=O)Cc2cn(C)c3ccccc23)cc1Cl	-1.7	28.0
Cc1cccc(COC[C@H](Cc2ccccc2)N2CCN(C(=O)c3cccc(Cl)c3)CCC2=O)c1	-3.8	98.1*
COc1ccc(C(=O)Nc2nnc(C3CC(=O)N(c4ccc(Cl)cc4)C3)o2)cc1OC (stereo not drawn)	-3.4	76.4*
COc1ccc(Nc2nc(-c3cccnc3)nc3ccccc23)cc1	-2.6	54.4*
Cc1cc(C2(c3ccc(O)c(C)c3)C(=O)Nc3c(C)cc([N+](=O)[O-])cc32)ccc1O	-3.9	85.7*
CCC(C)NC(=O)c1cnc(-c2ccccc2)nc1N(C)C (stereo not drawn)	0.3	-0.5
O=C(Nc1cccc2c1C(=O)c1ccccc1C2=O)c1ccc(Cl)s1	0.8	0.0
O=C(Cc1cccc(F)c1)N1CCCC1c1nc(-c2cccc(Cl)c2)no1 (stereo not drawn)	0.8	0.6
Fc1ccc(C2Nc3ccc(OC(F)(F)F)cc3C3C=CCC32)cc1 (stereo not drawn)	/	37.4

Screens as filed in PubChem.
